The values below come from PubChem BioAssay (NCI).

Holding throughout (test): NCI-60 one-dose screen, 48 h (100 = growth as untreated, 0 = no growth, -100 = all killed)
What all share (conditions): 10 µM unless noted

In assay [1] the test system is NCI-H23 lung.
The subject of assay [2] is NCI-H460 lung.
Assay [3] has as its system 786-0 renal.
Assay [4] deals with DU-145 prostate.
The subject of assay [5] is MDA-MB-231 breast.
The test system of assay [6] is SF-268 CNS.
Assay [7] has as its system SF-539 CNS.
Assay [8] relates to M14 melanoma.
The subject of assay [9] is SNB-75 CNS.
Assay [10] deals with PC-3 prostate.
Assay [11] relates to UACC-62 melanoma.
In assay [12] the test system is SK-MEL-28 melanoma.
Assay [13] deals with ACHN renal.
Assay [14] has as its system OVCAR-5 ovarian.
Assay [15] relates to OVCAR-3 ovarian.
For assay [16], the system named is NCI/ADR-RES ovarian.
Assay [17] deals with SW-620 colon.
Assay [18] concerns MCF7 breast.
The test system of assay [19] is HCT-116 colon.
For assay [20], the system named is KM12 colon.

About 83,000 compounds went through this panel and 20% of them were active in at least one assay; those are over-represented in the sample as a whole.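 Treatment: one concentration, 48 hours, 96-well format. Scoring: percent growth, with anything below 10 considered active.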 A number with no mark means an inactive call. Activity calls are given as the source filed them.

Turning to `CC(=O)[O][Hg][c]1nc2c(c(=O)n(C)c(=O)n2C)n1C`, the growth in assay [1] is 106%; in assay [2], 98.8%; in assay [3], 102%; in assay [4], 107%; in [5], 102%; in [6] it was 110%. In addition, the growth in assay [7] was 104%; in assay [8] it was 101%; in [9] it was 77.8%; in [10], 93.7%; in assay [11], 96.3%; in assay [12], 90.1%. The growth was 112% in [13]; 117% in assay [14]; 110% in assay [15]; 114% in assay [16]; 71.1% in assay [17]; 73.3% in assay [18]. Also, the growth in assay [19] was 99.9%; in assay [20] it was 96.6%.

Consider `CCOc1cc(C=C(C#N)C#N)cc(Br)c1O`, for which the growth is 99% in assay [1]; 102% in assay [2]; 103% in assay [4]; 109% in assay [5]; 95.6% in assay [6]; 99.5% in assay [7]. Also, the growth was 98% in assay [8]; 83.5% in assay [9]; 98.4% in assay [10]; 105% in [11]; 109% in assay [12]; 106% in assay [13]. Moreover, the growth was 108% in assay [14]; 98.8% in assay [15]; 104% in assay [16]; 106% in assay [17]; 96% in assay [18]; 99.2% in assay [19]. Also, the growth in [20] was 103%.

As to `Cc1cc(NC(=O)CCc2ccc(N3C(N)=NC(N)=NC3(C)C)cc2)ccc1S(=O)(=O)F`, the growth in assay [1] is 26.2%; in [2], 12.3%; in assay [3], 20.9%; in assay [4], 45.8%; in [5], 76.8%; in assay [6], 32.2%. The growth was 5.99% (active) in [7]; 48.2% in assay [8]; 52.5% in assay [9]; -23.4% (active) in assay [10]; 22.6% in assay [11]; 53.9% in assay [12]. Further, the growth was 70.9% in [13]; 17.9% in assay [14]; 71.5% in assay [15]; 19.2% in assay [16]; 23.1% in assay [17]; 14.9% in assay [18]. The figures for the growth in assay [19] and in [20] were 18.3% and 18.8%, respectively.

With `C[As](=O)(O)c1ccc(C(=O)O)cc1`, the growth in assay [1] was 110%; in [2], 112%; in assay [3], 109%; in assay [4] it was 109%; in [5], 102%; in assay [6] it was 110%. The growth is 102% in assay [7]; 104% in assay [8]; 90.2% in assay [9]; 97.9% in assay [10]; 101% in assay [11]; 106% in assay [12]. Also, the growth in assay [13] was 114%; in assay [14] it was 115%; in assay [15], 121%; in assay [16], 108%; in assay [17], 105%; in assay [18] it was 100%. Besides, the growth in [19] is 110%; in assay [20], 111%.

Turning to `CC(C)[C@]12O[C@H]1[C@@H]1O[C@]13[C@]1(O[C@H]1C[C@H]1C4=C(CC[C@@]13C)C(=O)OC4)[C@@H]2OC(=O)OC(C)(C)C`, the growth in assay [1] is -28% (active); in [2], 2.11% (active); in [3], 11.9%; in [4], 8.08% (active); in [5] it was 21.8%; in [6], -2.29% (active). Moreover, the growth in assay [7] is -20.2% (active); in assay [8], -75.7% (active); in assay [9], -60.5% (active); in assay [10] it was 19.8%; in assay [11], -51.4% (active); in assay [12] it was -1.69% (active). Further, the growth is 9.88% (active) in assay [13]; 24.4% in assay [14]; 5.42% (active) in assay [15]; -2.52% (active) in [16]; 1.09% (active) in assay [17]; 18.5% in [18]. Besides, the figures for the growth in assay [19] and in [20] were 4.76% (active) and 2.1% (active), respectively.

`O=C1NC(=O)C(O)(C2(O)C(=O)NC(=O)NC2=O)C(=O)N1`: the growth was 103% in [1]; 100% in [2]; 93.4% in assay [3]; 109% in assay [4]; 91.2% in assay [5]; 91.6% in assay [6]. Also, the growth in assay [7] is 88%; in assay [8], 105%; in [9] it was 94%; in [10] it was 89.2%; in assay [11] it was 87.2%; in [12], 109%. The growth in assay [13] was 104%; in [14], 88.1%; in assay [15] it was 115%; in assay [16] it was 92.7%; in assay [17] it was 96.4%; in assay [18] it was 138%. The growth in assay [19] is 97%; in [20], 100%.

On to `O=C(O)C1[O][Sb][O]C1C(=O)O` (centres undefined), for which the growth was 110% in assay [1]; 108% in assay [2]; 102% in assay [3]; 91.4% in assay [4]; 128% in [5]; 93% in [6]. In addition, the growth was 98.2% in assay [7]; 94.5% in [8]; 94.8% in assay [9]; 102% in [10]; 110% in assay [11]; 94% in [12]. Moreover, the growth in assay [13] was 106%; in assay [14], 120%; in assay [15] it was 95.4%; in assay [16] it was 103%; in assay [17], 117%; in assay [18] it was 92%. In addition, the growth in [19] was 103%; in [20] it was 99.5%.

As to `C=CCc1ccc(OC(=O)Cc2ccccc2)c(OC)c1`, the growth in assay [1] is 93.8%; in [2] it was 105%; in [3], 99.2%; in assay [4] it was 111%; in [5] it was 106%; in assay [6] it was 107%. In addition, the growth in [7] was 97.8%; in assay [8] it was 106%; in [9], 76.3%; in assay [10], 100%; in [11] it was 114%; in assay [12], 106%. The growth in [13] is 110%; in assay [14], 110%; in [15], 110%; in assay [16] it was 105%; in assay [17], 106%; in [18], 96%. Further, the growth in [19] was 105%; in assay [20], 110%.
